Screening results from PubChem.
Shown are actives, neighbours in structure and some others; about 4.1% of the full set was active somewhere.
tim10-1 inh: inhibits growth of tim10-1 mutant yeast; S. cerevisiae tim10-1 ts strain growth, BacTiter-Glo, 24 h; inhibition, % at 20 µM; 330,000 compounds, 2.2% hits;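 active = inhibition of at least 40%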;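 note: mutant grown at 25 °C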
TIM10 inh: growth inhibitors of TIM10 yeast strain. S. cerevisiae TIM10 strain growth, BacTiter-Glo luminescence, 24 h. inhibition, % at 10 µM. 330,000 compounds, 1.4% hits. AID 463195;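 active = inhibition of 40% or more at the single tested concentration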;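 note: wild-type TIM10 isogenic control strain grown at permissive 25 °C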
tim23-1 inh: inhibits growth of tim23-1 mutant yeast; inhibition, % at 20 µM; S. cerevisiae tim23-1 growth, BacTiter-Glo luminescence, 24 h; AID 463212; 330,000 compounds, 1.3% hits;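 active = growth inhibition of the mutant yeast at or above 50%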;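 note: temperature-sensitive mutant grown at 25 °C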
NLRP3 yeast inh: NALP3 inhibition in yeast. Yeast reconstituted NLRP3/ASC/caspase-1, beta-gal luminescence, 24 h. inhibition, % at 10 µM. 330,000 compounds, 0.39% hits;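 active = inhibition of 50% or more; inactive = inhibition below 50%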
NALP1 inh: inhibitors of NALP1 inflammasome in yeast; S. cerevisiae NALP1/ASC/caspase-1 growth, X-gal OD620, 72 h; inhibition, % at 10 µM; 280,000 compounds, 0.61% hits; AID 2071; in the data active = inhibition mostly above about 24%, no sharp cut-off; inactive = mostly below about 32%
Each line names hits and unclear results; the compound was inactive in the other large screens.

CCN(CC)CCNC(=O)c1ccc(NC(=O)C2CC(=O)N(c3ccc4c(c3)OCCO4)C2)cc1 (stereo not given)	none (no result: NALP1 inh)
COc1ccc(N=Cc2ccc[nH]2)cc1	NALP1 inh 36
N#Cc1c(-c2ccc(Cl)cc2)ccnc1N1CCOCC1	none
CC(C)C(C(=O)Nc1ccc(S(=O)(=O)N2CCOCC2)cc1)N1C(=O)c2ccccc2C1=O (stereo not given)	NALP1 inh 43
CCCNC(=O)CN1CCN(S(=O)(=O)c2ccc(Br)s2)CC1	none (no result: NALP1 inh)
Cn1nnc(NC(=S)NC(=O)c2cccs2)n1	none
COc1ccc2[nH]cc(/C=N/NS(=O)(=O)c3ccc(C)cc3)c2c1	none (no result: NALP1 inh)
CNc1ccc(/C=C2\COc3ccccc3C2=O)cc1[N+](=O)[O-]	none
Cc1cc(C)c2[nH]c(=O)c(C(c3nnnn3C(C)(C)C)N(Cc3ccco3)CC3CCCO3)cc2c1 (stereo not given)	NALP1 inh 38
COCCNC(=O)c1sc2nc(-c3ccccc3)cn2c1C	none
CC1(C)CC(=O)C(C2C3=C(CC(C)(C)CC3=O)Oc3ccccc32)C(=O)C1 (stereo not given)	none
COc1ccc(S(=O)(=O)Nc2cccc3c2O[C@H](CN(C)C(=O)Nc2ccc4c(c2)OCO4)[C@@H](C)CN([C@H](C)CO)C3=O)cc1	none (no result: NALP1 inh)
COc1ccc(OC)c(CN2CCN(C(=O)CCC(=O)c3cccs3)CC2)c1	none (no result: NALP1 inh)
Nc1ccc(-c2nc3ccccc3[nH]2)cc1	none (no result: NALP1 inh)
CCOC(=O)C1CCN(S(=O)(=O)c2ccc3[nH]c(=O)oc3c2)CC1	NALP1 inh 40
CCC(C)(C)c1ccc(OCCCC[n+]2cccc(C)c2)c(C(C)(C)CC)c1	NALP1 inh 33.0 (no result: tim10-1 inh, TIM10 inh, tim23-1 inh, NLRP3 yeast inh)
O=C(Nc1ccccc1C(=O)N1CCCCC1)NC1CCCCC1	none
Cc1cc(N2C(=O)C(O)=C(C(=O)c3ccc(C)o3)C2c2cccc(Oc3ccccc3)c2)no1 (stereo not given)	NALP1 inh 38
CC(C)Sc1nc2ccccc2[nH]1	none
CCOc1ccccc1NC(=O)CCC(=O)Nc1ccccc1OCC	none
O=C(Nc1ncc(C(F)(F)F)cc1Cl)C1COc2ccccc2O1 (stereo not given)	NALP1 inh 40
O=C1C2C(c3ccccc3)CC=CC2[C@H](c2ccoc2)N1Cc1ccccc1 (stereo not given in full)	none
CC[C@@H](C)[C@H](NC(=O)OCc1ccccc1)c1nnc([C@@H](NC(=O)OCc2ccccc2)[C@@H](C)CC)o1	none (no result: NALP1 inh)
c1ccc(Cn2c(SCc3nc4ccccc4s3)nnc2-c2ccco2)cc1	none
Fc1ccccc1NC(=S)NCCc1cccc(Cl)c1	NALP1 inh 30
COc1ccccc1/C=C/C(=O)OCc1nc2ccccc2c(=O)[nH]1	NALP1 inh 16
N#C/C(=N\Nc1cccc(C(F)(F)F)c1)C(=O)c1ccsc1	NALP1 inh 40
COc1ccccc1N1CCN(C(=O)c2c(C)cc(=O)oc2C)CC1	none
CC(NCCC(c1ccccc1)c1ccccc1)c1ccccc1 (stereo not given)	NALP1 inh 54
Cc1ccccc1OC(C)C(=O)N1CCN(c2ccccn2)CC1 (stereo not given)	NALP1 inh 32
Nc1ccc(Nc2ccc([N+](=O)[O-])cc2[N+](=O)[O-])cc1	none
CCn1cc(C(=O)OCC(=O)Nc2ccc(C(C)C)cc2)c(=O)c2ccc(C)nc21	NALP1 inh 25
Cc1[nH]c2ccccc2c1NC(=O)CN1CCN(C(=O)c2ccco2)CC1	NALP1 inh 42
Cc1cc(C)n2nc(C(=O)OCC(=O)N(C)CC(=O)Nc3ccccc3Cl)nc2n1	none (no result: NALP1 inh)
Cc1csc(NC(=O)C(CC(C)C)NS(=O)(=O)c2ccc3c(c2)oc(=O)n3C)n1 (stereo not given)	NALP1 inh 46
COc1ccc(NC(=O)C(NC(=O)c2ccc(C)cc2)c2ccccc2)cc1 (stereo not given)	none
CCOC(=O)c1[nH]c2ccccc2c1NC(=O)c1ccc2c(c1)OCO2	NALP1 inh 40
Cc1cc(NC(=O)c2ccccc2)cc(NC(=O)c2ccccc2)c1C	none
Cc1ccc(CN2CCN(Cc3cnc(N4CCOCC4)s3)CC2CCO)o1 (stereo not given)	NALP1 inh 25.8
OC(COc1ccc(F)cc1Cl)CN1CCC(Cc2ccccc2)CC1 (stereo not given)	NALP1 inh 42
CC(=O)N(C1=C(Cl)C(=O)c2ccccc2C1=O)C1CCCCC1	NALP1 inh 66
O=C(Nc1ccc(S(=O)(=O)N2CCCCC2)cc1)c1ccccc1F	none
O=C(COC(=O)c1cc([N+](=O)[O-])ccc1Cl)NCCc1ccccc1	none (no result: NALP1 inh)
Cc1ccc(Oc2nnc(-c3cccs3)c3ccccc23)cc1	none
O=C(C1CCN(C2CC(=O)N(c3ccc(Cl)cc3)C2=O)CC1)N1CCOCC1 (stereo not given)	none
COc1ccc(CCNC(=O)CN(c2ccccc2OC)S(C)(=O)=O)cc1	NALP1 inh 30
